From PubChem BioAssay
TTR transcr act – TTR transcription activators in neuroblastoma reporter cells, primary screen, cell-based, luminescence, SH-SY5Y, TTR promoter Gaussia luciferase; 100% = recombinant luciferase protein wells; activation, % at 16.7 µM; 1.3% of 92,000 active; AID 1117267, 2014;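 active = activation above the mean of all tested compounds plus 3 SD, cut at about 9.5% in these data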;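 note: cells exposed to compounds for one day before reading; 0% = median of all test compound wells on the plate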
HuH7 TTR inh – TTR promoter reporter inhibitors in hepatoma cells, counter-screen for TTR transcription activator project, cell-based, luminescence, HuH7 hepatoma; shares compounds with TTR transcr act; HuH7 TTR promoter-Gaussia luciferase reporter; inhibition, % at 16.7 µM; 4% of 1,100 active;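 active = average inhibition above the solvent-only control wells' mean plus 3 SD, cut at about 15% in these data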;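 note: 0% = cells with DMSO only and 100% = cells with inhibitor control FD; inhibitors lower well luminescence so higher value means more inhibition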
TTR up confirm – TTR transcription activators, retest, confirmation, cell-based, luminescence, SH-SY5Y, triplicate; shares compounds with TTR transcr act; 1,100 tested, under 10 active; SHSY5Y TTR promoter Gaussia luciferase; 100% = purified Lucia enzyme wells, no cells; activation, % at 16.7 µM;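 active = mean activation above a set limit taken from the earlier primary screen, cut at about 11% in these data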;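 note: 0% = DMSO-treated cells and 100% = recombinant Lucia luciferase without cells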
Active calls of the source: *. This is one part of a sample in which hits are shown more often than they occur.

SMILES	TTR transcr act	others
Cc1sccc1/C=N/NC(=O)c1cccc2ccccc12	-2
CCCOc1ccc(N2C(=O)CC(NCC(=O)OCC)C2=O)cc1 (stereo not drawn)	10.0*	HuH7 TTR inh=-13;TTR up confirm=0
CN1C2=N[C@H](c3ccccc3Br)CC(=O)N2/C(=C\c2ccccc2)[C@@H]1c1ccccc1	0
COc1ccc(/C=C/C(=O)OCC(=O)c2ccc3c(c2)NC(=O)CO3)c(OC)c1	0
O=C(CSc1nnc(NC(=O)c2ccco2)s1)Nc1ccc(F)cc1	2
CCOc1ccc(N=C2SCC(=O)N2CC)cc1	18*	HuH7 TTR inh=-11;TTR up confirm=0
O=C(CCCCC(=O)OCC1COCO1)OCC1COCO1 (stereo not drawn)	10*	HuH7 TTR inh=-2;TTR up confirm=0
Cc1ccc(Cn2cc(COC(=O)N3CCOCC3)nn2)cc1	-1
Clc1ccccc1OCc1nc(-c2ccncc2)no1	-1
COc1ccc2c(c1)N[C@@](CCNC=O)(c1[nH]c3ccccc3c1CCNC=O)C2=O	3
C[C@H]1[C@@H](N(C)Cc2cccs2)CC[C@@]23CCCN2C(=O)CCC[C@@H]13	-2
CC(C)CCNC(=O)C1COC(O)(C(Cc2ccccc2)NC(=O)[C@@H](NC(=O)OCc2ccccc2)C(C)C)CN1 (stereo partly drawn)	-1
COC(=O)[C@]12C[C@H](CC(=O)N3CCN(C(=O)C4CC4)CC3)C(=O)N(Cc3ccc(Cl)cc3Cl)C1=C[C@H](COCc1ccccc1)O[C@@H]2C	0
CC(=O)c1c(C(C)=O)c(C)n(-c2cccc3cccnc23)c1C	-2
COC(=O)[C@]12C[C@H](CC(=O)NCc3ccccc3)C(=O)N(Cc3cccc4ccccc34)C1=C[C@H](C(C)(C)C)O[C@@H]2C	-1
CCN(CC)C(=O)C1=C(C)N(CCC2=CCCCC2)C(=O)C(CC(=O)NCCc2ccccn2)C1 (stereo not drawn)	24*	HuH7 TTR inh=-9;TTR up confirm=-1
c1ccc(-c2nnc(-c3ccccn3)nn2)nc1	10*	HuH7 TTR inh=-2;TTR up confirm=0
COc1ccccc1CN(CC(=O)NCc1ccco1)C(=O)CNS(=O)(=O)c1ccc(C)cc1	12*	HuH7 TTR inh=-11;TTR up confirm=-1
CC(=O)Nc1ccc(/C=C/COC(C)=O)cc1C	0
CC(C)(O)C#Cc1ccc(C(=O)NCCc2ccc(S(N)(=O)=O)cc2)cc1	-1
O=C(N[C@@H](Cc1ccccc1)C(=O)N1CCC2CCN(S(=O)(=O)c3ccccc3)CC21)[C@@H]1CCCN1 (stereo partly drawn)	0
O=C1SCCC1NC(=O)C(c1ccccc1)c1ccccc1 (stereo not drawn)	18*	HuH7 TTR inh=0;TTR up confirm=-1
CC1=C(C(=O)Nc2ccccc2C)C(c2ccccc2)NC(=O)N1 (stereo not drawn)	-1
CSCCC(NC(=O)c1ccccc1Cl)C(=O)NC1CCN(Cc2ccccc2)CC1 (stereo not drawn)	1
Cc1ccc(NC(=O)CSCC(=O)N(C)CC(=O)Nc2cccc(F)c2)cc1	-1
SMILES	TTR transcr act	others
COC(=O)C12CCCN1C1C(=O)N(Cc3ccc(C(N)=O)cc3)CC1C2 (stereo not drawn)	-1
COc1ccc(S(=O)(=O)NCC(=O)N(CC(=O)NCc2ccco2)Cc2ccccc2)cc1	0
c1ccc(CNc2ncnc3c2cnn3-c2ccccc2)cc1	1
O=C(CSc1cccc[n+]1[O-])c1cc(Cl)ccc1Cl	9.9*	HuH7 TTR inh=-9;TTR up confirm=0
CN(CC(=O)Nc1cccc(F)c1)C(=O)c1ccc(OCC2CCCO2)cc1 (stereo not drawn)	0
Cc1c(S(=O)(=O)c2ccccn2)c(N)n(Cc2cccc(Cl)c2)c1C	-1
COc1ccc(CNS(=O)(=O)CC2NCCc3ccccc32)cc1 (stereo not drawn)	1
COc1ccccc1C(=O)COC(=O)C1CCN(S(=O)(=O)c2ccccc2)CC1	-1
COc1ccc(C(=O)NNC(=O)C(=O)Nc2ccc(C)c(Cl)c2)cc1	1
CNC(=S)N(Cc1ccco1)Cc1cc2cc3c(cc2[nH]c1=O)OCCO3	-2
O=c1[nH][nH]c(=O)c(Cl)c1Cl	12*	HuH7 TTR inh=-14;TTR up confirm=0
O=C(NCc1ccc(F)cc1)C1CCCN(S(=O)(=O)c2cccc3nonc23)C1 (stereo not drawn)	2
O=C(N1CCCC1)n1ncc(-c2ccc(-c3ccccc3)cc2)n1	-1
COC(=O)c1cc(-c2ccc(C)cc2)c(=O)n2c1CCC2	0
CC(C)(C)OC(=O)[C@H](Cc1ccccc1)NCC(=O)OCc1ccc(C(=O)NCc2ccccc2)cc1	-1
COC(=O)c1cnc(NNC(=O)c2ccc([N+](=O)[O-])cc2)nc1C(F)(F)F	4
CCOC1=C2CN(S(=O)(=O)c3ccccc3)[C@H](c3ccccc3)C[C@H]2n2c(=O)n(-c3ccccc3)c(=O)n2C1	0
COC(=O)C1=C(C)N=C2SCCC(=O)N2C1c1ccc(C(=O)OC)cc1 (stereo not drawn)	16*	HuH7 TTR inh=-7;TTR up confirm=2
CCCCN1CN2CCc3ccccc3C2CS1(=O)=O (stereo not drawn)	4
CCOC(=O)Cc1csc(SCC(=O)N2CCN(c3ccc(OC)cc3)CC2)n1	0
O=C(NC1CCCCN(Cc2ccc(Cl)cc2)C1=O)C1C2CC3CC(C2)CC1C3 (stereo not drawn)	-1
Cc1ccc(CNC(=O)c2ccc(N3CCC4(CC3)CC(c3ccccc3)=NO4)c(NC(=O)c3ccco3)c2)cc1	-1
CC(C)C[C@H](NC1(C(=O)NCCc2c[nH]c3ccccc23)CCN(C)CC1)C(=O)NCCCc1ccccc1	-1
COCC(C)NC(=O)Cn1c(SCc2ccccc2)nc2ccccc21 (stereo not drawn)	1
CCCCN1CC(=O)N2[C@H]3c4cc(C)ccc4OC[C@@H]3[C@H](C(=O)OCC)[C@]2(C)C1=O	-1
SMILES	TTR transcr act	others
Nc1[nH]c(C(=O)c2ccc(Br)cc2)c(-c2ccc(Br)cc2)c1C(=O)N1CCCCC1	0
CCC(=O)c1ccc(OCC(=O)N(C)CC(=O)Nc2cccc(F)c2)cc1	10.0*	HuH7 TTR inh=-14;TTR up confirm=0
CC(C)c1ccc(NC2CCCN(C(=O)CCN3CCCCC3=O)C2)cc1 (stereo not drawn)	0
COC(=O)[C@@]12CCCN1[C@H](c1ccc(SC3CCCCC3)cc1)[C@H]1C(=O)N(C)C(=O)[C@H]12	-1
CCN1C(=O)[C@H]2[C@@H](c3ccc(SC4CCCCC4)cc3)N3CCCC[C@@]3(C(=O)OC)[C@H]2C1=O	3
COc1ccc(-n2cc(CNCCCN3CCCC3=O)c(-c3ccccc3Cl)n2)cc1	1
N#Cc1ccc(C23OCCN2CCn2nc4ccccc4c23)cc1 (stereo not drawn)	1
COc1cc(C(=O)NCCC(=O)NCCc2ccc(Cl)cc2)cc(OC)c1OC	0
